The record followed here is PubChem BioAssay (NCATS).

Inconclusive results are not listed. A number with no mark means an inactive call. Active and inactive are the calls of the source. Calls come from the whole dose curve; as a rule, active = well fitted curve in the direction sought with a large enough effect; inconclusive = small, poorly fitted or top-dose-only effect, or another doubt; inactive = no such curve, though single readings can be large; an effect the other way counts as inactive or inconclusive.

One experiment concerns CRL-7250. The experiment is described as follows: Cytotoxic Profiling of Annotated Libraries Using Quantitative High-Throughput Screening (AID 1296008). For max response: % is set by controls: 0 for no effect and ±100 for the full control effect. Note: nearly all actives have a fitted effect of over 60% in size. Note: potency is the fitted concentration of half-maximal effect. Particulars: Five cell lines viability, CellTiter-Glo ATP luminescence, 48-72 h; max response: active compounds read low. In outline: (§1)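 Compounds were pin-transferred onto cells and incubated 48 or 72 hr at 37 degree Celsius, 95% humidity. CellTiter-Glo was added, plates sat 10 min at room temperature, then ATP-coupled luminescence was imaged as the viability read-out.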

The test system of a further experiment is HEK293. The experiment is described as above. Particulars: Five cell lines viability, CellTiter-Glo ATP luminescence, 48-72 h; max response: active compounds read low. The procedure, abridged:
as §1

Experiment [1] relates to HaCat. The description is as above. Conditions: Five cell lines viability, CellTiter-Glo ATP luminescence, 48-72 h; max response: active compounds read low. The procedure, abridged: as §1
For experiment [2], the system named is NIH3T3. The experiment is described as above. Particulars: Five cell lines viability, CellTiter-Glo ATP luminescence, 48-72 h; max response: active compounds read low. The procedure, abridged:
as §1

Experiment [3] deals with HACAT. The experiment is described as follows: qHTS assay to identify novel small-molecules to repurpose for Merkel cell carcinoma treatment (AID 1296009). Note: nearly all actives have a fitted effect of over 60% in size. Conditions: MCC and control cell lines, CellTiter-Glo viability, 72 h; at 44.8 µM (top of the series) unless noted. The procedure, abridged:
(§2)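 Luminescence from CellTiter-Glo, read 10 min after addition at room temperature, reported viability following a 72 hr, 37 degree celsius treatment with NPC or MIPE compounds in titration; values normalized to plate controls.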

The next experiment concerns CAOV3. Kind of experiment: Primary qHTS to identify gynecologic anti-cancer compounds using libraries of approved drugs and bioactive compounds (AID 1345084). Note: nearly all actives have a fitted effect of over 55% in size. Note: potency is the fitted concentration of half-maximal effect. Particulars: Gynecologic cancer cell panel viability, ATPlite luminescence, 48 h; series mostly up to 57.5 µM. The procedure, abridged:
(§3)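 Five-point cytotoxicity, 48 h drug exposure at 37 C, 5% CO2, on cells seeded 16 h beforehand. ATP content read by ATPlite luminescence.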

The subject of the next experiment is HeLa. The experiment is described as above. Conditions: Gynecologic cancer cell panel viability, ATPlite luminescence, 48 h; series mostly up to 57.5 µM. The procedure, abridged: as §3
A further experiment deals with JEG-3. The description is as above. Conditions: Gynecologic cancer cell panel viability, ATPlite luminescence, 48 h; series mostly up to 57.5 µM. In outline: as §3
In another experiment the test system is OV90. Described as above. Conditions: Gynecologic cancer cell panel viability, ATPlite luminescence, 48 h; series mostly up to 57.5 µM. The procedure, abridged:
as §3

For another experiment, the system named is PA-1. The experiment is described as above. Particulars: Gynecologic cancer cell panel viability, ATPlite luminescence, 48 h; series mostly up to 57.5 µM. The procedure, abridged:
as §3

Experiment [4] relates to NIH3T3. The experiment is described as follows: qHTS assay to identify novel small-molecules to repurpose for Merkel cell carcinoma treatment (AID 1296009). Note: nearly all actives have a fitted effect of over 60% in size. Particulars: MCC and control cell lines, CellTiter-Glo viability, 72 h; series mostly up to 44.8 µM. The procedure, abridged:
as §2

The test system of another experiment is C33A. The experiment is described as follows: Primary qHTS to identify gynecologic anti-cancer compounds using libraries of approved drugs and bioactive compounds (AID 1345084). Note: nearly all actives have a fitted effect of over 55% in size. Note: potency is the fitted concentration of half-maximal effect. Conditions: Gynecologic cancer cell panel viability, ATPlite luminescence, 48 h; series mostly up to 57.5 µM. In outline:
as §3

The subject of another experiment is CASKI. The experiment is described as above. Particulars: Gynecologic cancer cell panel viability, ATPlite luminescence, 48 h; series mostly up to 57.5 µM. The procedure, abridged: as §3
In the next experiment the test system is Es-2. Described as above. Particulars: Gynecologic cancer cell panel viability, ATPlite luminescence, 48 h; series mostly up to 57.5 µM. The procedure, abridged:
as §3

The subject of another experiment is Hek293T. The experiment is described as above. Conditions: Gynecologic cancer cell panel viability, ATPlite luminescence, 48 h, control line for the selectivity index; series mostly up to 57.5 µM. The procedure, abridged:
as §3

Regarding `COc1cc(C[C@H]2C(=O)OC[C@@H]2Cc2ccc(OC)c(OC)c2)ccc1O`, the Potency in the experiment on CRL-7250 was 0.508 µM (active); in the experiment on HEK293, 1.01 µM (active). Moreover, the compound was classed as inactive with HaCat [1] and in the experiment with HACAT [3]. Further, the max response with NIH3T3 [2] is -24.5%. Further, the Potency result with CAOV3, in the experiment with HeLa, in the experiment on JEG-3, in the experiment with OV90 and in the experiment on PA-1 was “inactive” in each case.

As for `CC(=O)OC(C)(C)/C=C/C(=O)C(C)(O)C1C(O)CC2(C)C3CC=C(C(C)(C)C(=O)O)C(CC(=O)O)C3(C)C(=O)CC12C` (stereo not drawn), the max response in the experiment with CRL-7250 was 2%; with HEK293, -1.12%. In addition, the outcome in the experiment with HaCat [1] and in the experiment on NIH3T3 [2] was inactive. Also, the outcome with HACAT [3] was “inactive [at 17.4 µM]”. In addition, the Potency entry in the experiment on NIH3T3 [4], with C33A, in the experiment on CASKI, in the experiment on Es-2, in the experiment on HeLa and with Hek293T was “inactive” throughout. The Potency result with JEG-3, with OV90 and with PA-1 was “inactive” each time.

In the case of `Cc1ccc(NC(=O)c2ccc(CN3CCNCC3)cc2)cc1Nc1nccc(-c2cccnc2)n1`, in the experiment with CRL-7250, the max response was -21.4%. Also, the Potency in the experiment on HEK293 was 10.3 µM (active); with CAOV3 it was 22.4 µM (active); with CASKI it was 17.8 µM (active); with Es-2, 15.8 µM (active); in the experiment on Hek293T, 11.2 µM (active); in the experiment with JEG-3 it was 17.8 µM (active). Moreover, the Potency with OV90 is 14.1 µM (active); in the experiment on PA-1, 12.6 µM (active). Further, the compound was classed as inactive in the experiment on HaCat [1], in the experiment with NIH3T3 [2] and in the experiment with HACAT [3]. For the same compound, the Potency entry with NIH3T3 [4] was “inactive”.

For the compound `C=C(C)Cn1c(SCC(=O)c2cccs2)nc2sc3c(c2c1=O)CCCC3`, the max response in the experiment with CRL-7250 is -0.048%; in the experiment on HaCat [1], 2.85%. Moreover, the Potency in the experiment with HEK293 was 1.64 µM (active); with NIH3T3 [2], 1.84 µM (active). Further, the Potency result in the experiment with C33A, in the experiment on CAOV3, with CASKI, in the experiment with Es-2 and with OV90 was “inactive” throughout.

For the compound `O=c1cc(NCCCN[C@@H]2CCOc3c(Br)cc(Br)cc32)[nH]c2ccsc12`, the figures for the max response in the experiment with CRL-7250, in the experiment on HaCat [1] and in the experiment on NIH3T3 [2] were 1.96%, -8.13% and 2.02%, respectively. Further, the Potency with HEK293 is 5.8 µM (active). Besides, the Potency entry in the experiment with C33A, with CAOV3, in the experiment on CASKI, in the experiment with Es-2, in the experiment on HeLa and in the experiment with JEG-3 was “inactive” throughout. Further, the Potency result in the experiment on OV90 and with PA-1 was “inactive” throughout.

In the case of `COC(=O)c1cc2c(C(F)(F)F)cc(-c3ccccc3)cc2n1O`, the max response with CRL-7250 was -4.54%; in the experiment with HEK293 it was 0.379%. Besides, the compound was classed as inactive with HaCat [1], with NIH3T3 [2] and with HACAT [3]. Also, the Potency entry with NIH3T3 [4], with C33A, in the experiment on CASKI, in the experiment with Es-2, in the experiment with HeLa and with Hek293T was “inactive” in each case. Further, the Potency result with JEG-3, in the experiment on OV90 and in the experiment with PA-1 was “inactive” in each case.

In the case of `CC(C)=C1C[C@@]2(C)C(=CC1=O)CC[C@@H](OC(=O)/C(C)=C/CO)[C@@H]2C`, the Potency is 3.21 µM (active) in the experiment with CRL-7250 and 1.28 µM (active) with HEK293. In addition, the result in the experiment with HaCat [1] and in the experiment with HACAT [3] was inactive. For the same compound, the max response with NIH3T3 [2] was -20.7%. In addition, the Potency entry with CAOV3, in the experiment on HeLa, with Hek293T, in the experiment on JEG-3 and with OV90 was “inactive” in each case.

As to `CC(=O)O[C@@H]1C[C@@]23C[C@@]24CC[C@H](O[C@@H]2OC[C@H](O)[C@H](O)[C@H]2O)C(C)(C)[C@@H]4CC[C@H]3[C@]2(C)[C@@H](O)C34O[C@H](C[C@@H](C)[C@@H]3[C@@]12C)[C@@H](C(C)(C)O)O4`, the values for the max response in the experiment on CRL-7250, in the experiment on HEK293 and with NIH3T3 [2] were 4.08%, -6.78% and 2.71%, respectively. Further, the compound was classed as inactive in the experiment on HaCat [1] and in the experiment on HACAT [3]. The Potency result in the experiment on C33A, in the experiment with CAOV3, in the experiment with CASKI, with Es-2, in the experiment with HeLa and with Hek293T was “inactive” throughout. Besides, the Potency result in the experiment on JEG-3, with OV90 and with PA-1 was “inactive” each time.

`CN1C(=O)c2sccc2N(C)c2nc(Nc3ccc(S(N)(=O)=O)cc3)ncc21`: the Potency in the experiment with CRL-7250 was 7.41 µM (active); with HEK293, 11.7 µM (active); in the experiment on HaCat [1] it was 18.6 µM (active); with NIH3T3 [2] it was 16.6 µM (active).

As for `O=C(Nc1ccc(Cl)cc1)C1CCCN(C(=O)c2cccc(-c3ccco3)c2)C1` (stereo not drawn), the Potency in the experiment with CRL-7250 is 13 µM (active); in the experiment on HEK293 it was 18.4 µM (active). Moreover, the max response in the experiment with HaCat [1] was -30%; with NIH3T3 [2], -26.4%. Besides, the Potency result in the experiment on C33A, in the experiment on CAOV3, in the experiment on CASKI, with Es-2, in the experiment with HeLa and with Hek293T was “inactive” each time. Moreover, the Potency entry with JEG-3, in the experiment with OV90 and with PA-1 was “inactive” each time.

Turning to `C#CCCCn1cc(-c2cccc3c2N[C@H](C)CC(=O)N3)cn1`, the max response is -3.86% in the experiment with CRL-7250, -13.5% with HEK293, 0.674% in the experiment with HaCat [1] and -3.84% with NIH3T3 [2]. Moreover, the Potency result in the experiment on C33A, in the experiment with CAOV3, in the experiment on CASKI, in the experiment on Es-2, with Hek293T and in the experiment with JEG-3 was “inactive” throughout. The Potency result in the experiment on OV90 is “inactive”. Besides, the Potency with HeLa is 0.891 µM (active); in the experiment on PA-1 it was 7.08 µM (active).

In the case of `N#Cc1ccnc(Nc2cc(C3CCN(C4COC4)CC3)cc(N3CCC(F)(F)C3)n2)c1`, the Potency is 11.7 µM (active) in the experiment with CRL-7250, 8.31 µM (active) in the experiment with HEK293, 23.4 µM (active) with HaCat [1] and 20.9 µM (active) in the experiment with NIH3T3 [2].

As for `COc1cc(S(C)(=O)=O)ccc1Nc1nc2ccc(-c3ccc(NC(=O)[C@H](C)c4ccc(F)cc4)cc3)cn2n1`, in the experiment on CRL-7250, the outcome was inactive. In addition, in the experiment with HEK293, the Potency is 0.331 µM (active).

Take `Cc1cc(-c2ncc(-c3cccnc3)cc2/C=C/c2ccccc2)cnc1-c1cccnc1`: the compound was classed as inactive in the experiment with CRL-7250, in the experiment on HaCat [1] and in the experiment with HACAT [3]. Moreover, the Potency in the experiment with HEK293 is 2.59 µM (active). In addition, the max response with NIH3T3 [2] was 3.84%. The Potency result in the experiment on C33A, in the experiment with CAOV3, in the experiment with CASKI, with Es-2, in the experiment with HeLa and with Hek293T was “inactive” throughout. In addition, the Potency result in the experiment on JEG-3, in the experiment on OV90 and with PA-1 was “inactive” throughout.

Regarding `N#Cc1cc(-c2ccnc(Nc3ccc(N4CCOCC4)cc3)n2)ccc1OC1CCOCC1`, the Potency in the experiment with CRL-7250 is 4.11 µM (active); with HEK293, 7.31 µM (active); in the experiment with NIH3T3 [2] it was 11.6 µM (active). Further, the compound was called inactive in the experiment on HaCat [1] and with HACAT [3]. For the same compound, the Potency entry in the experiment with C33A, in the experiment on CASKI, with Es-2, in the experiment on HeLa, with Hek293T and in the experiment on JEG-3 was “inactive” each time. In the experiment with OV90, the Potency result was “inactive”.
